# Laboratory results as given in ChEMBL document CHEMBL1961873, “Compounds: GSK PKIS; Assays: Nanosyn kinase panel” (2012).
# Key:
# [1] = biological target: T1, Mitogen-activated protein kinase 12 (Homo sapiens) (UniProt P53778); conditions: at 1 µM;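 further: values are averaged p38gamma kinase inhibition readings, compounds tested at 1 µM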
# T1 sequence (whole entry): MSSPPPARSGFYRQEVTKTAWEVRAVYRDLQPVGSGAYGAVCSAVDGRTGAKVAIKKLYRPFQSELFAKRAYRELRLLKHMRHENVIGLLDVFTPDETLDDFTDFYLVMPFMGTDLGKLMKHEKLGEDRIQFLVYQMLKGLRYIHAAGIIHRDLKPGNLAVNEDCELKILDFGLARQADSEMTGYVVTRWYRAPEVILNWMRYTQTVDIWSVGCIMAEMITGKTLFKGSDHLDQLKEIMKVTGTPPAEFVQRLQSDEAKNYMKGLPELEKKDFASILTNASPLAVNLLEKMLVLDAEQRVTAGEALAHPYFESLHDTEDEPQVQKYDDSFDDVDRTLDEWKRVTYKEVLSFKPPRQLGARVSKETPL
# [2] = biological target: SRSF protein kinase 1 (Homo sapiens) (UniProt Q96SB4); conditions: at 0.1 µM
# [3] = biological target: SRSF protein kinase 1 (Homo sapiens) (UniProt Q96SB4); conditions: at 1 µM
# [4] = biological target: Phosphatidylinositol 4,5-bisphosphate 3-kinase catalytic subunit alpha isoform (Homo sapiens) (UniProt P42336); conditions: at 0.1 µM
# [5] = biological target: Phosphatidylinositol 4,5-bisphosphate 3-kinase catalytic subunit alpha isoform (Homo sapiens) (UniProt P42336); conditions: at 1 µM
# [6] = biological target: T2, Phosphatidylinositol 4,5-bisphosphate 3-kinase catalytic subunit delta isoform (Homo sapiens) (UniProt O00329); conditions: at 0.1 µM
# T2 sequence (whole entry): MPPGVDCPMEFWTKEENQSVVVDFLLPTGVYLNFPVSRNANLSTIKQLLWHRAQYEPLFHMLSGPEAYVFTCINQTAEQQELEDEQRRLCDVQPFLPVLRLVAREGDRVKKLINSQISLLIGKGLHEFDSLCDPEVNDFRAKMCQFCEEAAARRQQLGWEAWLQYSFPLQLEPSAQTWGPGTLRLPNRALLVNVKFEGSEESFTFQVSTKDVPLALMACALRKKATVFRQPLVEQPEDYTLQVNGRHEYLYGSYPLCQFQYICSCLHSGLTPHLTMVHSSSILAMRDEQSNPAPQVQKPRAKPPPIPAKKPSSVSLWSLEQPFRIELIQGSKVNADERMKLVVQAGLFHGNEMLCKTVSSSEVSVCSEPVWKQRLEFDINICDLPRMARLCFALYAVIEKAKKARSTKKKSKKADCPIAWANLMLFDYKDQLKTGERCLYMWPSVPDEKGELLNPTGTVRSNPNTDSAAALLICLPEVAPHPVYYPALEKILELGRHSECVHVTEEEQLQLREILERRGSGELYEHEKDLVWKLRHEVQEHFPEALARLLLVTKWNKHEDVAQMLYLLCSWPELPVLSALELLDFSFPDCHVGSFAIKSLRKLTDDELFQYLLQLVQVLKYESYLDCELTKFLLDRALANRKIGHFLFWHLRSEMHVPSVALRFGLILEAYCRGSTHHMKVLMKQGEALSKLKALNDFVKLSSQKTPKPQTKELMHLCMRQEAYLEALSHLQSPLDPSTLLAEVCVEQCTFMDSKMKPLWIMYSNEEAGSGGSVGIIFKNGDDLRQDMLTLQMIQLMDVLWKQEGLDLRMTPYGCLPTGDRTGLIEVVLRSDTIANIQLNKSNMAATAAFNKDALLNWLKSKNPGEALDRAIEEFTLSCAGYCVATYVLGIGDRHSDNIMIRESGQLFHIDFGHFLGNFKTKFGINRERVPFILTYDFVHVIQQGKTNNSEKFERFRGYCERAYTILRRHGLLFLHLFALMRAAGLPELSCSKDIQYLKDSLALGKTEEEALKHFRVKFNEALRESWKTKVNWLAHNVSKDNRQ
# [7] = biological target: T2, Phosphatidylinositol 4,5-bisphosphate 3-kinase catalytic subunit delta isoform (Homo sapiens); conditions: at 1 µM
# [8] = biological target: Phosphatidylinositol 4-kinase beta (Homo sapiens) (UniProt Q9UBF8); conditions: at 0.1 µM
# [9] = biological target: Phosphatidylinositol 4-kinase beta (Homo sapiens) (UniProt Q9UBF8); conditions: at 1 µM
# [10] = biological target: Sphingosine kinase 1 (Homo sapiens) (UniProt Q9NYA1); conditions: at 0.1 µM
# [11] = biological target: Sphingosine kinase 1 (Homo sapiens) (UniProt Q9NYA1); conditions: at 1 µM
# [12] = biological target: T3, Sphingosine kinase 2 (Homo sapiens) (UniProt Q9NRA0); conditions: at 0.1 µM
# T3 sequence (whole entry): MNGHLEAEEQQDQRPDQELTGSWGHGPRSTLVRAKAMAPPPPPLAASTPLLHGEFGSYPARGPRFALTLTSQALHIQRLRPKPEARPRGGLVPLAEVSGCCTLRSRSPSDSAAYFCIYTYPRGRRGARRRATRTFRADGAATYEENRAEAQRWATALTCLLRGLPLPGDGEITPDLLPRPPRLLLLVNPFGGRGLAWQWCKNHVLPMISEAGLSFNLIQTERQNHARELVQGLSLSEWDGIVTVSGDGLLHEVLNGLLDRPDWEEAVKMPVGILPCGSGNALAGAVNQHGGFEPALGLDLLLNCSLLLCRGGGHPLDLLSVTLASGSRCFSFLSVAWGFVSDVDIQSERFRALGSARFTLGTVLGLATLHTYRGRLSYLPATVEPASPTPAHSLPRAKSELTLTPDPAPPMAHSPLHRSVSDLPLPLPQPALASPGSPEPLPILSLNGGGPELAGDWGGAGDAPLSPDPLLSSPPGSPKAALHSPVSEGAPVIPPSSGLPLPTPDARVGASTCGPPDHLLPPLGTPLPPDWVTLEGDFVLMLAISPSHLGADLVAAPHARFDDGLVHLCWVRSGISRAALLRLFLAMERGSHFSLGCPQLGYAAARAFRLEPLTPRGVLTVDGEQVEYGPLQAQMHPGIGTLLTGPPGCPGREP
# [13] = biological target: T3, Sphingosine kinase 2 (Homo sapiens); conditions: at 1 µM
# [14] = biological target: Casein kinase II subunit alpha (Homo sapiens) (UniProt P68400); conditions: at 0.1 µM
# [15] = biological target: Casein kinase II subunit alpha (Homo sapiens) (UniProt P68400); conditions: at 1 µM
# [16] = biological target: T4, Inhibitor of nuclear factor kappa-B kinase subunit alpha (Homo sapiens) (UniProt O15111); conditions: at 0.1 µM
# T4 sequence (whole entry): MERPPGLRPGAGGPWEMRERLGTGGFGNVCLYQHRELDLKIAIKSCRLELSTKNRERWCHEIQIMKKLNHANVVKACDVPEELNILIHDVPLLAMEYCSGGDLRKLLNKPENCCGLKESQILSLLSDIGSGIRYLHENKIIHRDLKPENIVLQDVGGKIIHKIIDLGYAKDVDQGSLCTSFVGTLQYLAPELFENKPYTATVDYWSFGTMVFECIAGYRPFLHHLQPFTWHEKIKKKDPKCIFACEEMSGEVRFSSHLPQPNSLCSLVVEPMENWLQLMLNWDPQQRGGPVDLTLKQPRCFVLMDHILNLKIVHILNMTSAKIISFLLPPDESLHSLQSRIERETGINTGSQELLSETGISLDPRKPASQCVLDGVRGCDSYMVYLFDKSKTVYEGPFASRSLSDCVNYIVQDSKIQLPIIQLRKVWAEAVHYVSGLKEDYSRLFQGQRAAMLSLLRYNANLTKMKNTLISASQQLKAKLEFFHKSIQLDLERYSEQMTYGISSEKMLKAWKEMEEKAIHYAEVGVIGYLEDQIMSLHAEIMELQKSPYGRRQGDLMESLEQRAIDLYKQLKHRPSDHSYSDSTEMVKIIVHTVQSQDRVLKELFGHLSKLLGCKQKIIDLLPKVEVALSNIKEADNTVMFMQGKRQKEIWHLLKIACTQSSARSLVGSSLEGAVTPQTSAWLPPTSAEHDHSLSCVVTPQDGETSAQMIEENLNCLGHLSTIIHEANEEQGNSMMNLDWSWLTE
# [17] = biological target: T4, Inhibitor of nuclear factor kappa-B kinase subunit alpha (Homo sapiens); conditions: at 1 µM
# [18] = biological target: T5, Inhibitor of nuclear factor kappa-B kinase subunit beta (Homo sapiens) (UniProt O14920); conditions: at 0.1 µM
# T5 sequence (whole entry): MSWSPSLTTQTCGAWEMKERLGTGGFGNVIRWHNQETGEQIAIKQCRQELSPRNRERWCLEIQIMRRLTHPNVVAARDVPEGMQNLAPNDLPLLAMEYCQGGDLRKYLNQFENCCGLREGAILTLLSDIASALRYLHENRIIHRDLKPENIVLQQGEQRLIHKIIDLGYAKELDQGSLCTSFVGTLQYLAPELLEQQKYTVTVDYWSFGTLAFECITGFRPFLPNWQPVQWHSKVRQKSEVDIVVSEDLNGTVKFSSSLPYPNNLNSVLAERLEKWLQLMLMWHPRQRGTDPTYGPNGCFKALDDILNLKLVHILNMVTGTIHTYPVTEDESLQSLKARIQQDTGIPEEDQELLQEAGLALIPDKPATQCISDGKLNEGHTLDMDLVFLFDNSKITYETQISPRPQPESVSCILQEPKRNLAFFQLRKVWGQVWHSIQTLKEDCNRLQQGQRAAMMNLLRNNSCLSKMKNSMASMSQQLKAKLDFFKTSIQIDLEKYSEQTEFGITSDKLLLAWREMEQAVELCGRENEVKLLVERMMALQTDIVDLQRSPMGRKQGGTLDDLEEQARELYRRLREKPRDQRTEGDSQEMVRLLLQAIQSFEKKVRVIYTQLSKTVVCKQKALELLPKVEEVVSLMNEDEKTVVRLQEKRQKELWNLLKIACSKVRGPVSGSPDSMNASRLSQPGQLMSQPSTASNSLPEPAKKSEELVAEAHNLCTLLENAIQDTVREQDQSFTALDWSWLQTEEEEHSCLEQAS
# [19] = biological target: T5, Inhibitor of nuclear factor kappa-B kinase subunit beta (Homo sapiens); conditions: at 1 µM
# [20] = biological target: T6, Inhibitor of nuclear factor kappa-B kinase subunit epsilon (Homo sapiens) (UniProt Q14164); conditions: at 0.1 µM;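 further: mean inhibition of IKKε reported, from the GSK PKIS dataset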
# T6 sequence (whole entry): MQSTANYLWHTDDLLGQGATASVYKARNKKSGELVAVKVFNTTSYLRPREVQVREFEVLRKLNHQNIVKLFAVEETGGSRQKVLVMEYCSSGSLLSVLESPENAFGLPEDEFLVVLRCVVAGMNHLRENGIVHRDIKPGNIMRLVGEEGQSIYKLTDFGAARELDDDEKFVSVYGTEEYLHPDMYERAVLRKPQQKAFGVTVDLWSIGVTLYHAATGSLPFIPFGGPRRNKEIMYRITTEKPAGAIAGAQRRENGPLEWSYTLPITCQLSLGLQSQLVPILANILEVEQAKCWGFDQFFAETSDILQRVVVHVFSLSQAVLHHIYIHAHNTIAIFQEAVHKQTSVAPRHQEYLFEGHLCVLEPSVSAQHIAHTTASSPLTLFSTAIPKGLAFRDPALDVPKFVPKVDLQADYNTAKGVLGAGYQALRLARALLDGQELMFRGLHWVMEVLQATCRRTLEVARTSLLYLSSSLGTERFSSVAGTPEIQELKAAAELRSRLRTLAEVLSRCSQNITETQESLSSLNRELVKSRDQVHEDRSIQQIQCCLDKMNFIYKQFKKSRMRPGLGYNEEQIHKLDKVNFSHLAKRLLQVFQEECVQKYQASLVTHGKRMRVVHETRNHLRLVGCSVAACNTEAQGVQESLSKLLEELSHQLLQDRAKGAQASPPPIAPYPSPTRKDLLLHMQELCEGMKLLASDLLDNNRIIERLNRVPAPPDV
# Sequence of Sphingosine kinase 1 (Homo sapiens) (Q9NYA1 whole entry): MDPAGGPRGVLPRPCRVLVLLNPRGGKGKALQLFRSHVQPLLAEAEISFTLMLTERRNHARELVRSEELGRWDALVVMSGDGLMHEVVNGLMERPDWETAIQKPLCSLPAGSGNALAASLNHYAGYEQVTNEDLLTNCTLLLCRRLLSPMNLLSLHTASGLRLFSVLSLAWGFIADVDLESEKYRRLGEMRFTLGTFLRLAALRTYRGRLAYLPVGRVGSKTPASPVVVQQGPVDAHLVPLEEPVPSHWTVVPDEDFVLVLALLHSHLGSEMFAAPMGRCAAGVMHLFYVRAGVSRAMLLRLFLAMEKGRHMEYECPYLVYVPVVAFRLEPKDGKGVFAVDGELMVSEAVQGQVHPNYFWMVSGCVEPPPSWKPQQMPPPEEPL
# Sequence of Casein kinase II subunit alpha (Homo sapiens) (P68400 whole entry, looked up): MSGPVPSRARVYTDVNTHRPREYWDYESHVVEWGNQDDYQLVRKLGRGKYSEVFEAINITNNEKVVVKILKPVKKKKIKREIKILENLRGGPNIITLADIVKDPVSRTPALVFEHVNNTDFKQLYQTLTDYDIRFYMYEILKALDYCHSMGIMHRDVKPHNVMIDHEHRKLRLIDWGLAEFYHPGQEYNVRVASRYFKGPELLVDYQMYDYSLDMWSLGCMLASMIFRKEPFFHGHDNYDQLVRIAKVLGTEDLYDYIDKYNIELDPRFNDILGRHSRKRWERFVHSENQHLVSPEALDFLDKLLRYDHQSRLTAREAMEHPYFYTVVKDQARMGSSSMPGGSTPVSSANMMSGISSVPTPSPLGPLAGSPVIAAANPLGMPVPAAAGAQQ
# Sequence of Phosphatidylinositol 4-kinase beta (Homo sapiens) (Q9UBF8 2-816 limits assumed): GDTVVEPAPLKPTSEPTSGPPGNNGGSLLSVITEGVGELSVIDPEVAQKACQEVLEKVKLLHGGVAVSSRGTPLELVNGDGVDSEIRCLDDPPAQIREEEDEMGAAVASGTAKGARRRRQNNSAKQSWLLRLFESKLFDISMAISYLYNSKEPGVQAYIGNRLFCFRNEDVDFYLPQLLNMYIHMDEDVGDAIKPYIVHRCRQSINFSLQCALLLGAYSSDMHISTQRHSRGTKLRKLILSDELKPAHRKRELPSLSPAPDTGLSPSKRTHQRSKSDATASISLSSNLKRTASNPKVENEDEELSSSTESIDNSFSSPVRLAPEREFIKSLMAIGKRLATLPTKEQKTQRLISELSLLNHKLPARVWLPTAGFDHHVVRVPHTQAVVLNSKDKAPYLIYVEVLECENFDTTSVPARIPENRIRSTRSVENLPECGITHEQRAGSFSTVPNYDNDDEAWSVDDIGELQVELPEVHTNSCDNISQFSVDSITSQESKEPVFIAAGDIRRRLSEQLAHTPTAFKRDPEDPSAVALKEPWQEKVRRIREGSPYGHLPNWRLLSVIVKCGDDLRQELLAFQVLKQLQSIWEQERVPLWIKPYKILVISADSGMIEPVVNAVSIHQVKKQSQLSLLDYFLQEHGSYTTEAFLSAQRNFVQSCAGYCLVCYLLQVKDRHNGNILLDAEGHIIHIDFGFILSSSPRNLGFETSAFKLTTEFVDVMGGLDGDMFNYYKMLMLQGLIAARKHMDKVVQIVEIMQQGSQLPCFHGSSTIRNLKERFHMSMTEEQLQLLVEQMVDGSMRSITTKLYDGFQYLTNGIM
# Sequence of SRSF protein kinase 1 (Homo sapiens) (Q96SB4 whole entry, canonical isoform): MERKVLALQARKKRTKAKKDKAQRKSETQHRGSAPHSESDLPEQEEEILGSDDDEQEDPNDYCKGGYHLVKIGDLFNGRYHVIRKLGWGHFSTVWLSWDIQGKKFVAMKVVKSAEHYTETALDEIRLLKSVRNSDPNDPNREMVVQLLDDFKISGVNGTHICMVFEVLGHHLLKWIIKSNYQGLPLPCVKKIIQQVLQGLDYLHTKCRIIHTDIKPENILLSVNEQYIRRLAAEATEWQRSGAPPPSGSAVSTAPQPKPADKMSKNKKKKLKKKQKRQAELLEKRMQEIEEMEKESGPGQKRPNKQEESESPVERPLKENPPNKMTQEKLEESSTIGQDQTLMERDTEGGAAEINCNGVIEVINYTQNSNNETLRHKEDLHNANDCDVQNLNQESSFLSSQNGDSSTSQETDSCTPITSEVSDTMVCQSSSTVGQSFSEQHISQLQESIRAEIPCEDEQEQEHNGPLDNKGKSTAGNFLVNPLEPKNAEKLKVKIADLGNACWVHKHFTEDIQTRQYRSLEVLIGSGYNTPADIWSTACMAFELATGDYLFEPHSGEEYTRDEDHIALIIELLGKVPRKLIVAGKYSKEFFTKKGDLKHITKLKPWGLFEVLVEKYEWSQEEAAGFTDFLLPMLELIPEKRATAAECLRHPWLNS
# Sequence of Phosphatidylinositol 4,5-bisphosphate 3-kinase catalytic subunit alpha isoform (Homo sapiens) (P42336 whole entry, canonical isoform): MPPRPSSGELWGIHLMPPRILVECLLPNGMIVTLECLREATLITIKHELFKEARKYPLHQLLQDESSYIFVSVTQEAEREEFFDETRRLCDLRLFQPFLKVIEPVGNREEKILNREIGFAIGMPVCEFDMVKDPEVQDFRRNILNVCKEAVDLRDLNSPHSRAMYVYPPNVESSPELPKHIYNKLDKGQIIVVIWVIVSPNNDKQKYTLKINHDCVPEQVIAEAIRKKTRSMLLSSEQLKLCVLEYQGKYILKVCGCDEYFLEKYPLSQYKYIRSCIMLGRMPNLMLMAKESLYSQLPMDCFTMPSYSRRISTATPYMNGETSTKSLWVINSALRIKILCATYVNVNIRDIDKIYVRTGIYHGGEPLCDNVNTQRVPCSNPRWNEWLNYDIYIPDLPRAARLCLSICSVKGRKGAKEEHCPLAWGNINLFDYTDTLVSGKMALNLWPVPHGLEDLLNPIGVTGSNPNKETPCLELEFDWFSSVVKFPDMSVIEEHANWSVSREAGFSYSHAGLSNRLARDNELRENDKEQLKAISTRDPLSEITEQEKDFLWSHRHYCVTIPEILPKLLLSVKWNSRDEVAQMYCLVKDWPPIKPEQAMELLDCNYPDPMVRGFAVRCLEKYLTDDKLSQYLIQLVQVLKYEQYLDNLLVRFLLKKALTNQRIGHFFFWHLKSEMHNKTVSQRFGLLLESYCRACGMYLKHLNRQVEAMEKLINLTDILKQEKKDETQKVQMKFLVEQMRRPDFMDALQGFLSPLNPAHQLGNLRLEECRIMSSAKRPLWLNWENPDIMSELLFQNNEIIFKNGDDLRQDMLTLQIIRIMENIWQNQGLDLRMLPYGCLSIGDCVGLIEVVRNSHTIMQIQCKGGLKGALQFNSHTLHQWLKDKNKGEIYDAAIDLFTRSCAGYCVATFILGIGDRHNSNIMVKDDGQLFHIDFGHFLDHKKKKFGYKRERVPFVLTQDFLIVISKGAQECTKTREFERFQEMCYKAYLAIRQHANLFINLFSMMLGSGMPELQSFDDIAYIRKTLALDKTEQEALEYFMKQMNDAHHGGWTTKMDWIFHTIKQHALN
smiles,measurement,setting,value
COc1cc2ncnc(Nc3ccc(C)c(O)c3)c2cc1OC,inhibition,[1],4.08%
same,inhibition,[2],-1.2%
same,inhibition,[3],-0.28%
same,inhibition,[4],4.07%
same,inhibition,[5],7.27%
same,inhibition,[6],1.27%
same,inhibition,[7],4.88%
same,inhibition,[8],-1.03%
same,inhibition,[9],-0.17%
same,inhibition,[10],4.48%
same,inhibition,[11],-3.1%
same,inhibition,[12],-0.83%
same,inhibition,[13],0.12%
same,inhibition,[14],2.65%
same,inhibition,[15],6.37%
same,inhibition,[16],7.19%
same,inhibition,[17],11.6%
same,inhibition,[18],6.42%
same,inhibition,[19],6.01%
same,inhibition,[20],5.22%
COc1cc(/C=N/Nc2ncnc3c2cnn3C(C)C)ccc1O,inhibition,[1],1.85%
same,inhibition,[2],-0.73%
same,inhibition,[3],1.12%
same,inhibition,[4],19%
same,inhibition,[5],70.5%
same,inhibition,[6],20.9%
same,inhibition,[7],71.3%
same,inhibition,[8],-8.74%
same,inhibition,[9],26.5%
same,inhibition,[10],0.17%
same,inhibition,[11],7.48%
same,inhibition,[12],-1.04%
same,inhibition,[13],1.89%
same,inhibition,[14],2.91%
same,inhibition,[15],11.8%
same,inhibition,[16],-0.1%
same,inhibition,[17],-0.51%
same,inhibition,[18],2.79%
same,inhibition,[19],-2.39%
same,inhibition,[20],1.71%
COc1cc(Nc2nccc(-c3cnn4ncccc34)n2)cc(OC)c1,inhibition,[1],5.11%
same,inhibition,[2],-0.28%
same,inhibition,[3],4.85%
same,inhibition,[4],2.19%
same,inhibition,[5],20.5%
same,inhibition,[6],6.1%
same,inhibition,[7],35%
same,inhibition,[8],-0.41%
same,inhibition,[9],14.9%
same,inhibition,[10],0%
same,inhibition,[11],0.57%
same,inhibition,[12],0%
same,inhibition,[13],0.21%
same,inhibition,[14],8.84%
same,inhibition,[15],42.7%
same,inhibition,[16],17.4%
same,inhibition,[17],71.4%
same,inhibition,[18],5.71%
same,inhibition,[19],24.5%
same,inhibition,[20],5.75%
